Test results from PubChem BioAssay AID449762 (Southern Research Specialized Biocontainment Screening …, 2010).
About 1,900 (0.58%) of roughly 330,000 compounds were called active. Roughly 4% stayed inconclusive and do not appear here. These entries were drawn from the full list. Entries with a potency or affinity are not part of this list. Unmarked numbers belong to inactive results. Cut-off read from the data, not from the text of the source: inconclusive = inhibition above about 70% without an active follow-up result; inactive = below that.

assay: M. tuberculosis growth inhibition, HTS (AID 449762);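 note: bacterial growth assessed after seven days of incubation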; settings: M. tuberculosis H37Rv growth inhibition, 7H9 media; at 25 µM; stronger effect = higher value

Compound	inhibition [%]
O=C(O/N=C1/CCCc2occc21)c1ccccc1	6.31
CCCn1c(S(=O)(=O)O)nc2ccccc21	5.54
COc1cc2c(cc1OC)C(C)N(S(=O)(=O)c1cccs1)CC2 (centres undefined)	-12.1
O=C(NC1CCCCC1)C(c1ccc(F)cc1)N(CCN1CCOCC1)C(=O)c1ccc(-c2ccccc2)[nH]1 (centres undefined)	42.3
O=C(NC1CCCC1)C(c1ccncc1)N(CCCN1CCOCC1)C(=O)c1ccc(-c2ccccc2)[nH]1 (centres undefined)	3.89
CCC(COC(=O)Nc1ccccc1)NC(=O)OC(C)C (centres undefined)	-6.07
COc1cccc(Cn2cnc3c(NS(=O)(=O)c4cc(Cl)ccc4Cl)c(C)c(C)cc32)c1	0.44
Oc1ccc(Nc2nc(-c3ccc(O)cc3)cs2)cc1	4.52
NS(=O)(=O)c1ccc(Nc2nc(-c3ccc4ccccc4c3)cs2)cc1	1.78
CSc1ccccc1NC(=O)Cn1nnc(-c2ccc(S(C)(=O)=O)cc2)n1	-2.14
NC(=O)C1CCN(Cc2nc(-c3ccccc3)no2)CC1	-14.2
O=c1c2ccccc2cnn1Cc1n[nH]c(=S)n1-c1ccc(F)cc1	4.78
CCOC(=O)N/N=C(\C)c1ccc(C)o1	-1.85
CCOC(=O)N/N=C\c1ccc([N+](=O)[O-])o1	-1.58
CC(C)NC(=O)N(O)C1N(Cc2ccc3c(c2)OCO3)C(=S)SC1(C)C (centres undefined)	3.94
CCCc1cc(C(=O)OC)c(NC(=O)CCCC(=O)O)s1	0.02
Cc1nn(CC(=O)NCCCc2ccccc2)c(=O)c2cc3occc3n12	3.16
COc1cccc(NC(=O)CN(C)C(=O)CNC(=O)c2ccc(Oc3ccccc3)cc2)c1	7.98
Cc1c(Cl)cccc1NC(=S)N1CCN(C(=O)c2ccco2)CC1	-0.43
COc1ccc(N2C(=O)C(F)(F)C2c2ccc(C)cc2)cc1OC (centres undefined)	60.7

Compound	inhibition [%]
Cc1ccc(N2C(=O)C(CN(C)C)C2c2ccccc2)cc1 (centres undefined)	-6.05
CC1=NN(C(=O)c2c(Br)c(C)nn2C)C(O)(C(F)(F)F)C1 (centres undefined)	0.52
C#CCSc1nc2ccccc2n1C(=O)c1ccc(S(=O)(=O)N2CCCCC2)cc1	-2.86
COC(=O)C1=C(c2ccc(S(C)(=O)=O)cc2)C[C@@H]2CC[C@H]1N2C(=O)N1CCCCC1	3.7
Cc1c(Cl)cccc1NC(=O)NCc1ccccn1	-11.4
Cc1c(C(=O)NCc2ccccn2)oc2c(Cl)cccc12	-3.71
CCC1CCCCN1CCCNC(=O)Cn1nc(C)n2nc(-c3ccccc3)cc2c1=O (centres undefined)	1.58
CCSc1nnc(CCNS(=O)(=O)c2ccc(C(C)=O)cc2)n1C	0.26
S=C(Nc1cc(Cl)cc(Cl)c1)N1CCCC1	0.04
Cc1cc2c(ncn2Cc2ccccc2)c(N)c1C	2.7
CCCn1cnc2c(N)c(C)c(C)cc21	-11.4
O=C(NNC(=O)C1CCN(c2ncccn2)CC1)c1ccc(F)cc1	0.94
CC(=O)OC1N=C(c2ccccc2Cl)c2cc(Br)ccc2N(C)C1=O (centres undefined)	-6.48
N#C/C(=C/c1ccc(N2CCCCC2)o1)C(=O)NCCc1c[nH]c2ccccc12	-3.85
N#C/C(=C/c1ccc(Br)s1)C(=O)NCCc1c[nH]c2ccccc12	3.76
CCN1CCc2nc(NC(=O)Cc3ccc4c(c3)OCCO4)sc2C1	-17.6
CC(C)NC(=O)CCCN1C(=O)c2ccccc2Sc2ncccc21	1.48
O=C(O)c1cc(-c2ccncc2)nc2ccc(S(=O)(=O)N3CCOCC3)cc12	3.61
O=C(NC(=S)Nc1ccc(N2CCOCC2)c(Cl)c1)c1cccs1	3.13
O=C(Nc1ccc(N2CCCC2)c(Cl)c1)c1cccs1	7.74

Compound	inhibition [%]
COc1ccc2c(c1)[C@H]1[C@H](CO2)[C@H](c2ccccc2)[C@]2(C)C(=O)Nc3ccc(C)cc3C(=O)N12	1.01
COc1ccc2c(c1)C(=O)N1[C@H]3c4cc(OC)ccc4OC[C@@H]3[C@H](c3ccccc3)[C@]1(C)C(=O)N2	1.44
O=c1c2cccc3c2c(nn1-c1ccccc1)-c1ccccc1-3	-2.02
COc1cccc(NC(=O)CN(C)C(=O)c2c(C)nn(CC(C)C)c2Cl)c1	-7.79
O=C(COc1ccccc1)OCc1csc(Nc2ccccc2)n1	11.3
O=C(COc1ccc(Cl)cc1)OCc1csc(Nc2ccccc2)n1	4.58
CC1CCCC(NC(=O)COC(=O)c2ccc(Br)o2)C1C (centres undefined)	10.4
COCCN(C(=O)c1cc(-c2ccncc2)nc2ccccc12)c1c(N)n(CC(C)C)c(=O)[nH]c1=O	-4.69
C=C(C)C1Cc2c(C)nn(-c3ccccc3)c2C1 (centres undefined)	5.29
C=C(C)C1Cc2c(C)nn(-c3cccc4ccccc34)c2C1 (centres undefined)	40.9
CC(c1ccccc1)N1C(=O)C2C3C=CC(C4CC34)C2C1=O (centres undefined)	0.61
Cc1cc(C2=NNC(=NC3CC3)SC2)c(C)n1Cc1ccco1	63.5
CCN=C1NN=C(c2cc(C)n(Cc3ccco3)c2C)CS1	-1.01
CCCCn1c(CN2CCN(c3cccc(Cl)c3)CC2)nc2c1c(=O)[nH]c(=O)n2C	62.7
CC1CCCN(C2(O)C(=O)Nc3ccc(Br)cc32)C1 (centres undefined)	5.15
COCCN(C(=O)COC(=O)c1cc2ccccc2cc1OC)c1c(N)n(Cc2ccccc2)c(=O)[nH]c1=O	-2.06
COc1ccccc1OCC(=O)Nc1ccc(C(N)=O)cc1	-3.41
CC(=Nc1cccc(O)c1)c1sc2ccccc2c1O	11.9
CCCn1nc(C(=O)Nc2ccc(S(=O)(=O)Nc3nccs3)cc2)c2ccccc2c1=O	8.73
